From PubChem BioAssay (NCATS)
Records with an inconclusive call do not appear. Activity calls are given as the source filed them. Calls come from the whole dose curve; as a rule, active = well fitted curve in the direction sought with a large enough effect; inconclusive = small, poorly fitted or top-dose-only effect, or another doubt; inactive = no such curve, though single readings can be large; an effect the other way counts as inactive or inconclusive.

What was measured:
[1] = Quantitative High-Throughput drug screen in 47 multiple myeloma cell lines against the NCATS MIPE library collection: ARD_JJKsccE7 cell viability assay (AID 1918929)
In short: (§1)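 CellTiter-Glo ATP luminescence gave viability after 48 h compound treatment at 37C of 500 multiple myeloma cells per well. Normalisation used DMSO-only wells as 100% and media-only wells as 0% viability; primary qHTS of approved and investigational drugs.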

[2] = Quantitative High-Throughput drug screen in 47 multiple myeloma cell lines against the NCATS MIPE library collection: Karpas620_DSMZ cell viability assay (AID 1918959); note: nearly all actives have a fitted effect of over 30% in size
In short: (§2)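 CellTiter-Glo luminescence (ATP) after 48 h compound exposure, 37C/5% CO2; 500 cells/well; MIPE 4.0 approved/investigational drugs pinned in; DMSO = 100%, media only = 0% viability.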

[3] = Quantitative High-Throughput drug screen in 47 multiple myeloma cell lines against the NCATS MIPE library collection: H1112_PLB cell viability assay (AID 1918967; note: nearly all actives have a fitted effect of over 30% in size)
In short: as §1

[4] = Quantitative High-Throughput drug screen in 47 multiple myeloma cell lines against the NCATS MIPE library collection: KHM11_PLB cell viability assay (AID 1918962); note: nearly all actives have a fitted effect of over 35% in size
In short: as §2

[5] = Quantitative High-Throughput drug screen in 47 multiple myeloma cell lines against the NCATS MIPE library collection: JIM3_ECACC cell viability assay (AID 1918963; note: nearly all actives have a fitted effect of over 35% in size)
In short: as §2

[6] = Quantitative High-Throughput drug screen in 47 multiple myeloma cell lines against the NCATS MIPE library collection: KMM1_JCRB cell viability assay (AID 1918960); note: nearly all actives have a fitted effect of over 30% in size
In short: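 Myeloma cells at 500 per well in 1536-well format treated with MIPE 4.0 library by pin transfer for 48 h at 37C, 5% CO2. Viability from ATP luminescence (CellTiter-Glo), normalized to DMSO (100%) and media-only (0%) wells.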

[7] = Quantitative High-Throughput drug screen in 47 multiple myeloma cell lines against the NCATS MIPE library collection: INA6_PLB cell viability assay (AID 1918965; note: nearly all actives have a fitted effect of over 55% in size)
In short: (§3)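 Myeloma cells (500 per well) were exposed to MIPE 4.0 compounds by pin transfer and incubated 48 hours at 37C, 5% CO2. Viability was read as ATP by CellTiter-Glo luminescence, normalised to DMSO (100%) and media-only (0%) wells.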

[8] = Quantitative High-Throughput drug screen in 47 multiple myeloma cell lines against the NCATS MIPE library collection: JJN3_DSMZ cell viability assay (AID 1918966; note: nearly all actives have a fitted effect of over 50% in size)
In short: as §1

[9] = Quantitative High-Throughput drug screen in 47 multiple myeloma cell lines against the NCATS MIPE library collection: JIM1_ECACC cell viability assay (AID 1918964)
In short: as §1

[10] = Quantitative High-Throughput drug screen in 47 multiple myeloma cell lines against the NCATS MIPE library collection: Karpas417_ECACC cell viability assay (AID 1918961); details: Karpas417 myeloma viability, CellTiter-Glo ATP luminescence, 48 h; viability (% of DMSO): at 45.8 µM (top of the series)
In short: as §3
Potency is the fitted concentration of half-maximal effect.

Row | Structure (SMILES) | Potency [1] | Potency [2] | Potency [3] | Potency [4] | Potency [5] | Potency [6] | Potency [7] | Potency [8] | Potency [9] | Potency [10]
1 | Nc1ccn(C2CO[C@H](CO)O2)c(=O)n1 (some centres undefined) | inactive | inactive | inactive | – | – | – | – | – | – | –
2 | O=C1c2cccc(O)c2C(=O)c2c(O)cc(CO)cc21 | inactive | inactive | inactive | inactive | inactive | – | – | – | – | –
3 | COc1cc2ncnc(Nc3cccc(Br)c3)c2cc1OC | 16600 nM (active) | – | – | 16600 nM (active) | 2640 nM (active) | 14800 nM (active) | 3320 nM (active) | 20900 nM (active) | – | –
4 | COC(=O)C1C2CC3c4[nH]c5cc(OC)ccc5c4CCN3CC2CC(OC(=O)c2cc(OC)c(OC)c(OC)c2)C1OC (centres undefined) | 20900 nM (active) | 23500 nM (active) | 16600 nM (active) | – | 26400 nM (active) | – | – | – | – | –
5 | OCC(O)C(O)C(O)CO (centres undefined) | inactive | inactive | inactive | inactive | inactive | – | inactive | 2960 nM (active) | – | –
6 | C[C@H](CCC(=O)O)[C@H]1CC[C@H]2[C@@H]3[C@H](O)C[C@@H]4C[C@H](O)CC[C@]4(C)[C@@H]3CC[C@]12C | inactive | inactive | inactive | – | inactive | – | inactive | – | – | –
7 | CCC(C=C[C@@H]1OC(=O)C=C[C@H]1C)=C[C@H](C)CC=CC(C)=C[C@@H](C)C(=O)[C@@H](C)[C@H](O)[C@@H](C)CC(C)=CC(=O)O | 34.9 nM (active) | 12.4 nM (active) | 39.2 nM (active) | 43.9 nM (active) | 34.9 nM (active) | – | 15.6 nM (active) | 22 nM (active) | – | –
8 | CC(Cc1ccc(O)c(O)c1)(NN)C(=O)O (centres undefined) | inactive | inactive | inactive | inactive | – | – | inactive | 23500 nM (active) | inactive | –
9 | O=C1c2c(O)cccc2[C@@H]([C@@H]2O[C@H](CO)[C@@H](O)[C@H](O)[C@H]2O)c2cc(CO)cc(O)c21 | inactive | inactive | inactive | – | inactive | – | inactive | – | – | –
10 | CC(C)(O)[C@H]1CC[C@@](C)([C@H]2[C@@H](O)C[C@@]3(C)[C@@H]4C[C@H](O[C@@H]5O[C@H](CO)[C@@H](O)[C@H](O)[C@@H]5O)[C@H]5C(C)(C)[C@@H](O[C@@H]6OC[C@@H](O)[C@H](O)[C@@H]6O)CC[C@@]56C[C@@]46CC[C@]23C)O1 | inactive | inactive | inactive | inactive | inactive | – | inactive | 418 nM (active) | inactive | –
11 | C=C1C[C@@]2(O)O[C@@]3(C[C@H]2C(C)C)[C@H](C)CC[C@H]13 | inactive | inactive | inactive | – | inactive | – | inactive | inactive | – | –
12 | NC(=O)c1cccc(-c2cccc(OC(=O)NC3CCCCC3)c2)c1 | inactive | inactive | inactive | – | inactive | – | – | inactive | inactive | –
13 | CCOC(=O)N1CCN([N+]([O-])=NOc2ccc([N+](=O)[O-])cc2C#N)CC1 | 833 nM (active) | – | 526 nM (active) | – | – | 1180 nM (active) | 1180 nM (active) | 418 nM (active) | – | 66.2 nM (active)
14 | CCOC(=O)N1CCN([N+]([O-])=NOc2ccc([N+](=O)[O-])cc2[N+](=O)[O-])CC1 | 5900 nM (active) | 5260 nM (active) | 1180 nM (active) | 1480 nM (active) | 2640 nM (active) | – | 2960 nM (active) | 2640 nM (active) | – | –
15 | C#Cc1cccc(Nc2ncnc3cc(OCCOC)c(OCCO)cc23)c1 | 418 nM (active) | – | 1870 nM (active) | – | 1870 nM (active) | 4690 nM (active) | 1320 nM (active) | – | 264 nM (active) | 526 nM (active)
16 | C[C@H](NC(=O)C(C#N)=Cc1cccc(Br)n1)c1ccccc1 | 11800 nM (active) | 11800 nM (active) | 2350 nM (active) | 2090 nM (active) | 2090 nM (active) | – | 1870 nM (active) | 4180 nM (active) | – | –
17 | COc1cc2c(Nc3ccc(Cl)c(Cl)c3F)ncnc2cc1OCC1C[C@@H]2CN(C)C[C@H]2C1 | 13200 nM (active) | 4180 nM (active) | 2350 nM (active) | 5900 nM (active) | – | – | 1480 nM (active) | 1320 nM (active) | – | –
18 | Cn1c(Nc2ccc(C(F)(F)F)cc2)nc2cc(Oc3ccnc(-c4ncc(C(F)(F)F)[nH]4)c3)ccc21 | 16600 nM (active) | – | 8330 nM (active) | 18700 nM (active) | 18700 nM (active) | 16600 nM (active) | 20900 nM (active) | 16600 nM (active) | 9350 nM (active) | 4180 nM (active)
19 | O=C(O)CCCCC(CCSCc1ccccc1)SCc1ccccc1 (centres undefined) | 18700 nM (active) | – | – | inactive | inactive | 13200 nM (active) | – | – | – | –
20 | C[C@@H]1[C@H](C)CC[C@]2(C(=O)O)CC[C@]3(C)C(=CC[C@@H]4[C@@]5(C)C[C@@H](O)[C@H](O)[C@@](C)(CO)[C@H]5CC[C@]43C)[C@@H]12 | inactive | inactive | inactive | – | inactive | – | – | – | – | –
